Reference: PubChem BioAssay (Tox21)
Active and inactive are the calls of the source. The call rests on the fitted dose curve; in most records, active means well fitted curve in the direction sought with a large enough effect in the repeat runs; inconclusive means weak or mixed curves; inactive means flat fitted curve, though single readings scatter.

Experiment: qHTS assay to test for compound auto fluorescence at 460 nm (blue) in HEK293 cells (AID 720678)
Conditions: blue autofluorescence 405/460 nm; series mostly up to 91.3 µM; fluorescence, % of triamterene: at the top concentration
Excerpt: National Center for Advancing Translational Sciences [NCATS]
NIH Chemical Genomics Center [NCGC]
U.S. Environmental Protection Agency [EPA]
National Institutes of Environmental Health Sciences [NIEHS]
National Toxicology Program [NTP]
U.S. Food and Drug Administration [FDA]
Compound auto fluorescence often interferes with screening of the compound library against various biological targets and signaling pathways. Some of these compounds may have fluorophoric properties. Such properties may interfere with the assay outputs resulting in false positives and/or negatives. To decrease such complications and ensure the compound activities are relevant in terms of biological response, the Tox21 10K compound library was screened for auto fluorescence.
From the fluorophores used as reporter signals in our screening assays, the auto fluorescence equivalencies of compounds against three fluorophores have been evaluated: Triamterene, Fluorescein and Rose Bengal sodium for blue, green and red fluorescence, respectively. The fluorescence intensities were measured using Excitation/Emission wavelengths at 405/460nm, 485/535nm and 540/590nm for blue, green and red labels, respectively. This assay includes the blue fluorescence data.
Tox21 Assay Protocol Summary:
2,000 HEK293 cells in 5 uL of culture medium containing 10% dialyzed FBS per well were dispensed into black wall/clear bottom 1536-well plates using a Multidrop Combi Dispenser (Thermo Scientific). The assay plates were incubated for 4-5 hr at 37C to allow cell attachment to the well bottom, followed by the transfer of 23 nL compound or DMSO vehicle by a pintool work station (Kalypsys, San Diego, CA). After the assay plates were incubated overnight at 37C and 5% CO2, fluorescence intensities in the assay plates were measured by an Envision (PerkinElmer, Shelton, CT) plate reader using three labels for measuring blue, green and red fluorescence at […] 460, 535 and 590nm respectively.
On the % scale 0 is the no-effect control and ±100 the full control effect.

SMILES	fluorescence, % of triamterene	outcome
CCC[N+](CCC)(CCC)CCC	-0.0099% (inactive)	
Nc1ccc2c(c1)Cc1ccccc1-2	-0.0227% (inactive)	
CCC(C)(C)c1ccc(O)c(C(C)(C)CC)c1		inactive
CN1CC[C@]23c4c5ccc(O)c4O[C@H]2[C@@H](O)C=C[C@H]3[C@H]1C5	-0.147% (inactive)	
CNC(=O)Oc1cccc(N=CN(C)C)c1	0.127% (inactive)	
NC(=O)CF	-0.0106% (inactive)	
O=C(CCl)CCl		inactive
CCCCC(CC)COC(=O)c1c(Br)c(Br)c(Br)c(Br)c1C(=O)OCC(CC)CCCC (stereo not given)	1.11% (inactive)	
CC(C)(C)NCC(O)c1ccccc1Cl (stereo not given)	0.0889% [at 46 µM] (inactive)	
Nc1c(Br)cc(Br)c2c1C(=O)c1ccccc1C2=O	-0.127% [at 18.6 µM] (inactive)	
c1ccc2c(c1)sc1ccccc12		inactive
O=C([O-])c1ccccn1.O=C([O-])c1ccccn1.O=C([O-])c1ccccn1.[Cr+3]	-0.0234% (inactive)	
CCNC(=O)NC(=O)/C(C#N)=N/OC	-0.0657% (inactive)	
C=CCOC(=O)C(C)(C)OC(=O)c1cc(-n2c(=O)cc(C(F)(F)F)n(C)c2=O)ccc1Cl	0.0011% (inactive)	
CC(C)C1(C)N=C(c2ncccc2C(=O)O)NC1=O (stereo not given)	-0.0173% (inactive)	
COC(=O)C1(O)c2ccccc2-c2ccccc21	0.0142% (inactive)	
CCc1ccccc1N	0.0021% (inactive)	
CCOC(=O)NC(O)C(Cl)(Cl)Cl (stereo not given)	0.0531% [at 46 µM] (inactive)	
OCCSSCCO	-0.0066% (inactive)	
CC(C)(c1ccccc1)c1cc(-n2nc3ccccc3n2)c(O)c(C(C)(C)c2ccccc2)c1	-0.0378% [at 46 µM] (inactive)	

SMILES	fluorescence, % of triamterene	outcome
CCc1cnc(C2=NC(C)(C(C)C)C(=O)N2)c(C(=O)O)c1 (stereo not given)		inactive
CC[N+]1(C)CCCC(OC(=O)C(O)(c2ccccc2)c2ccccc2)C1 (stereo not given)	0.0547% [at 46 µM] (inactive)	
O=CC=O		inactive
CCCN(CCC)C(=O)Cc1c(-c2ccc(Cl)cc2)nc2ccc(Cl)cn12	0.0563% [at 46 µM] (inactive)	
C[CH2][Hg][S]c1ccccc1C(=O)O		inactive
N#CC(C#N)=Cc1ccc(O)c(O)c1	0.0655% [at 46 µM] (inactive)	
FC(Cl)(Cl)C(F)(Cl)Cl	-0.0019% [at 95.7 µM] (inactive)	
CCCBr	-0.267% (inactive)	
c1ccc2sc(SNC3CCCCC3)nc2c1		inactive
CC(C)c1ccc(OP(=O)(Oc2ccc(C(C)C)cc2)Oc2ccc(C(C)C)cc2)cc1		inactive
N#CC1(N=NC2(C#N)CCCCC2)CCCCC1	-0.306% (inactive)	
CCCCC#N	-0.294% (inactive)	
COc1ccccc1N1CCNCC1	0.346% [at 46 µM] (inactive)	
CN(C)C(=O)Nc1cccc(OC(=O)NC(C)(C)C)c1	-0.0199% (inactive)	
O=C(O)C(O)C(O)C(=O)O (stereo not given)	0.0041% (inactive)	
CN1C[C@H](C(=O)N[C@]2(C)O[C@@]3(O)[C@@H]4CCCN4C(=O)[C@H](Cc4ccccc4)N3C2=O)C=C2c3cccc4[nH]cc(c34)C[C@H]21		inactive
Clc1ccc2ccccc2c1	-0.0062% [at 95.7 µM] (inactive)	
COP(=O)(OC)OC(Br)C(Cl)(Cl)Br (stereo not given)		inactive
CCCC[P+](CC)(CCCC)CCCC (tested in a mixture with another compound)	-0.0262% (inactive)	
C[C@@H]1C[C@@H]([C@H](O)CC2CC(=O)NC(=O)C2)C(=O)[C@@H](C)C1		inactive
